Shown is part of a subset that was picked to be rich in hits.
nsP2pro inh: inhibitors of chikungunya virus nsP2 protease | Q8JUX6 | FRET peptide cleavage, nsP2pro, fluorescence 1 h | Potency, µM (titrated, usually from 24.9 µM), for the others: at the highest dose activity change, negative = inhibition, most hits filed as inhibitors | 1.1% of 31,000 active | AID 1964107; further: nearly all actives have a fitted effect of over 60% in size
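Enzyme 150 nM, substrate 2.5 uM (both final); Tris-HCl 10 mM pH 8.0 + 0.01% Tween 20; cpd up to 25 uM, 7 pts; 15 min preinc., 1 h RT; fluorescence ex 525/em 598.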
nsP2 cell sec: cell-based CHIKV nsP2 protease inhibition, secondary | shares compounds with nsP2pro inh | cell-based CHIKV nsP2 protease reporter assay | Potency, µM (top dose mostly 51.1 µM), for inactives: top-dose activity change, negative = inhibition, usual class: inhibitors | 10% of 450 active | AID 1964100; further: nearly all actives have a fitted effect of over 70% in size
NSP2 full ctr: selectivity test for CHIKV nsP2 protease inhibitors: full-length NSP2; 39% of 410 active; AID 1964101; Full-length CHIKV NSP2 protease enzymatic counterscreen; Potency, µM (titrated, usually from 50.7 µM), without a hit: top-dose activity change, negative = inhibition, usual class: inhibitors; shares compounds with nsP2pro inh; further: nearly all actives have a fitted effect of over 65% in size
Furin counter: inhibits human furin in a CHIKV nsP2 protease selectivity counterscreen; shares compounds with nsP2pro inh; Recombinant human furin enzymatic counterscreen, fluorogenic substrate; Potency, µM (titrated, usually from 50.6 µM), inactives show at the top dose activity change, negative = inhibition, actives largely listed as inhibitors; 6% of 410 active
nsP2 NS23 pep: nsP2pro inhibition on native NS2/3 peptide substrate; Potency, µM (doses to about 51 µM), without a hit: at the highest dose activity change, negative = inhibition, most hits filed as inhibitors; Purified CHIKV nsP2 protease, endogenous NS2/3 peptide cleavage; AID 1964103; 34% of 410 active; shares compounds with nsP2pro inh; further: nearly all actives have a fitted effect of over 55% in size
Papain counter: inhibits papain in a CHIKV nsP2 protease selectivity counterscreen; Potency, µM (doses to about 51 µM), for inactives: top-dose activity change, negative = inhibition, usual class: inhibitors; shares compounds with nsP2pro inh; AID 1964104; 5% of 410 active; purified papain protease activity, enzymatic inhibition
nsP2pro confirm: confirmation of CHIKV nsP2 protease inhibitors. Potency, µM (series often up to 25.5 µM), inactives show at the top dose activity change, negative = inhibition, usual class: inhibitors. shares compounds with nsP2pro inh. 43% of 410 active. AID 1964105. CHIKV nsP2 protease enzymatic activity, qHTS; further: nearly all actives have a fitted effect of over 75% in size
HCV NS3 4A cs: HCV NS3/4A protease inhibition, counterscreen; HCV NS3/4A protease biochemical counterscreen; 20% of 410 active; shares compounds with nsP2pro inh; AID 1964106; Potency, µM (top dose mostly 50.9 µM), hits mostly inhibitors; further: nearly all actives have a fitted effect of over 55% in size
Numbers without * were called inactive; i = inactive; ? = inconclusive; [ ] = remark or other dose. The call rests on the fitted dose curve. On the % scale 0 is the no-effect control and ±100 the full control effect; potency means the concentration at half of the fitted maximal effect.

SMILES | nsP2pro inh | others
Cc1cc(-c2nnc3n2CCCCC3)c(C)n1-c1cccc(C(F)(F)F)c1 | -5%
C=C1[C@@H]2CC[C@@]3(C)[C@H](c4ccoc4)OC(=O)C[C@]13O[C@H]1CC(=O)C(C)(C)[C@H](C(O)C(=O)OC)[C@]12C (some centres undefined) | -18%[10 µM]
O=C(/C=C/c1ccccc1Br)NCCc1nc2ccccc2[nH]1 | 3%
CCOc1ccc(-c2nc(CNC(=O)Nc3ccccc3)c(C)o2)cc1 | -18%
Cc1ccc(-c2cc3n(n2)CCCN(C(=O)CCN2C(=O)NC(C)(C)C2=O)C3)cc1C | i
C=CC(=O)Nc1cc(Nc2ncc(C(=O)OC(C)C)c(-c3cn(C)c4ccccc34)n2)c(OC)cc1N(C)CCN(C)C | -17%
CCCCCCCCCCCCNCCNCCNCC(=O)O | 24%[10 µM]
CN1C(=O)CCC2(CNC(=O)CCc3c[nH]c4ccccc34)CCC=C12 (centres undefined) | -17%
COC(=O)C1=C(C)NC(c2ncc(F)cc2F)=N[C@@H]1c1ccc(F)cc1Cl | -14%
COc1ccc(NC(=O)CCN2CCN(c3cccc(Cl)c3)CC2)cc1 | -10%
CCN(C)C(C)C(O)c1ccccc1 (centres undefined) | -6%
O=[N+]([O-])c1ccc(S(=O)(=O)Nc2cnc3ccccc3c2)cc1 | 6.3µM* | nsP2 cell sec=18%;NSP2 full ctr=3%;Furin counter=-6%;nsP2 NS23 pep=71%;Papain counter=5%;nsP2pro confirm=7%;HCV NS3 4A cs=i
CC(C)n1cnc2c(-c3cnc(N)nc3)nc(N3CCOCC3)nc21 | -3%[10 µM]
O=C(Nc1cnc(N2CCN(c3ccccc3)CC2)c(C(=O)O)c1)c1cccs1 | 2.5µM* | nsP2 cell sec=-1%;NSP2 full ctr=2.1µM*;Furin counter=?;nsP2 NS23 pep=6.5µM*;Papain counter=-12%;nsP2pro confirm=5.7µM*;HCV NS3 4A cs=2.9µM*
Cc1ccnc(NC(=S)N2CCN(c3cccc(C(F)(F)F)c3)CC2)n1 | i
C[S+](=O)([O-])N1CC2(CCCCN2Cc2ccccn2)Cc2ccccc21 (centres undefined) | i
O=C(COc1ccccc1CNc1ccc(F)cc1)Nc1ccc(F)cc1 | -1%
c1ccc(-n2cc(CN3CCCN(Cc4cccs4)CC3)nn2)cc1 | i
CCCC(=O)OC[C@@H](OC(=O)CCC)[C@@H](OC(=O)CCC)[C@H](Cn1c2nc(=O)[nH]c(=O)c-2nc2cc(C)c(C)cc21)OC(=O)CCC | 0.7µM* | nsP2 cell sec=25%;NSP2 full ctr=17%;Furin counter=-12%;nsP2 NS23 pep=2%;Papain counter=?;nsP2pro confirm=-4%;HCV NS3 4A cs=i
N#CC1=C2SCN(C3CCCCC3)CN2C(=O)CC1c1ccc(Br)cc1 (centres undefined) | 0%
CCCCCCCCCCCCCCCC(=O)O | -15%
CC(C)c1cc2c(c(O)c1O)[C@@]13CCCC(C)(C)C1[C@@H](O)[C@@H]2OC3=O (some centres undefined) | 6.1µM* | nsP2 cell sec=20%[33.5 µM];NSP2 full ctr=?;Furin counter=-6%[33.5 µM];nsP2 NS23 pep=?;Papain counter=-9%[33.5 µM];nsP2pro confirm=6.2µM*;HCV NS3 4A cs=i
Cc1cccc(NC(=O)N[C@@H]2N=C(c3ccccc3)c3ccccc3N(C)C2=O)c1 | ? | nsP2 cell sec=15%;NSP2 full ctr=?;Furin counter=-10%;nsP2 NS23 pep=?;Papain counter=-11%;nsP2pro confirm=?;HCV NS3 4A cs=i
Nc1ncnc2c1ncn2[C@@H]1O[C@H](CSCC[C@H](N)C(=O)O)[C@@H](O)[C@H]1O | -18%
Oc1ccc(NCc2ccccc2OCc2ccccc2)cc1 | 3µM* | nsP2 cell sec=12µM*;NSP2 full ctr=?;Furin counter=-8%;nsP2 NS23 pep=18µM*;Papain counter=-7%;nsP2pro confirm=?;HCV NS3 4A cs=21µM*
SMILES | nsP2pro inh | others
CCCCOc1ccc(C(=O)CCN2CCCCC2)cc1 | 2.2µM* | nsP2 cell sec=?;NSP2 full ctr=10µM*;Furin counter=?;nsP2 NS23 pep=13µM*;Papain counter=?;nsP2pro confirm=9µM*;HCV NS3 4A cs=i
O=C(c1ccoc1)N1CCC(Nc2cccn3ncnc23)CC1 | -4%
CC(C)c1cccc(-n2cnc3cc(C(=O)N4CCCCC4)ccc32)c1 | 1%
COCCOC1CN(C2CCN(S(C)(=O)=O)CC2)C12CCCCC2 (centres undefined) | i
Nc1c(Br)cc(Br)cc1CNC1CCC(O)CC1 (centres undefined) | 7%
O=C1CCN(Cc2cccc(F)c2)CCCOCCN1 | 0%
O=C(NCc1cccs1)c1cc2nc(-c3ccco3)cc(C(F)(F)Cl)n2n1 | 5.6µM* | nsP2 cell sec=14%;NSP2 full ctr=-3%;Furin counter=-16%;nsP2 NS23 pep=-19%;Papain counter=-2%;nsP2pro confirm=-16%;HCV NS3 4A cs=i
CC1=C(C(=O)O)/C(=C\CO[C@@H]2O[C@H](CO)[C@@H](O)[C@H](O)[C@H]2O)C(OC(=O)/C=C/c2ccc(O)cc2)C1 (some centres undefined) | 14%[10 µM]
C[C@@H](Oc1ccc2[nH]nc(/C=C/c3cnn(CCO)c3)c2c1)c1c(Cl)cncc1Cl | 62%
CCOC(=O)c1c(NC(=O)c2nc(SCC)ncc2Cl)sc(C(C)=O)c1C | -5%
COc1ccc(CNc2ccc(S(=O)(=O)Nc3nccs3)cc2)c(O)c1 | -6%
Nc1nc2c(ncn2C2OC3COP(=O)(O)OC3C2O)c(=O)[nH]1 (centres undefined) | 37%
CN(Cc1ncc[nH]1)c1ncnc2ccc(-c3ccc4c(c3)OCO4)cc12 | -4%
Cc1cnc(-c2ccccc2OC(C)C)nc1NCc1ccc(-n2ccnn2)cc1 | 3%
CCCCCCCC(=O)O | -5%
Fc1ccc2nc(CCC#Cc3ccccn3)cn2c1 | ? | nsP2 cell sec=-3%;NSP2 full ctr=11%;Furin counter=-6%;nsP2 NS23 pep=2%;Papain counter=11%;nsP2pro confirm=3%;HCV NS3 4A cs=i
COC(=O)NC(C(=O)N1CCCC1c1nc2cc(F)c(C3CCC(c4cc5[nH]c(C6CCCN6C(=O)C(NC(=O)OC)C(C)OC)nc5cc4F)N3c3cc(F)c(N4CCC(c5ccc(F)cc5)CC4)c(F)c3)cc2[nH]1)C(C)OC (centres undefined) | 17%
COc1ccc(CC(=O)N2C[C@@H]3C[C@H](C2)c2c(-c4ccc(NC(C)=O)cc4)ccc(=O)n2C3)cc1 | -5%
COC(=O)c1ccc(Nc2nc(-c3ccncc3)nc3ccccc23)cc1OC | i
O=C(c1ccc2c(c1)ncn2-c1cccc(C(F)(F)F)c1)N1CCCCC1 | -9%
FC(F)(F)c1ccccc1-c1nc(NCc2ccc(Cl)c(Cl)c2)c2ccccc2n1 | 1%
CC1=C(C(=O)O)N2C(=O)[C@@H](NC(=O)[C@H](N)c3ccc(O)cc3)[C@H]2SC1 | -23%
CCCCN(CCCNC(=O)c1ccc(Sc2ccc(Cl)cc2)c(NC(C)=O)c1)c1ccccc1 | -24%

Screens (PubChem BioAssay)
